HCV inh: qHTS Assay for Inhibitors of Hepatitis C Virus (HCV); AID 651820, 2012; Huh7.5.1 HCVcc-Cre infection, luciferase reporter, 44 h; Potency, µM (doses to about 41.8 µM), hits mostly inhibitors; hit rate 3.4% among 340,000
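Reporter virus HCVcc-Cre (~0.5 moi) infects cells exposed to compound; seeding density 1,000 cells/well with 4 h settling beforehand. Luminescence, 15 sec read, taken 44 h post-infection following a 15 min RT substrate incubation.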
HCMV antiviral: qHTS Assay for inhibitors of the human cytomegalovirus (HCMV); activity change, negative = inhibition, % at 57.5 µM; HFF cells, HCMV-luciferase reporter, 72 h; hits give low values; hit rate 4.5% among 410,000; in the data active means activity change below about -60%; inconclusive means no clear call, values can overlap the other calls; inactive means above about -39%
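Steps: HFFs plated, 16 h 37C; compounds added; HCMV-luciferase added to MOI 1 PFU/cell; 72 h 37C; OneGlo reagent, 5 min room temperature; luminescence read, normalized to controls.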
LASV entry inh: qHTS for Inhibitors of binding or entry into cells for Lassa Virus | Potency, µM (doses to about 37.9 µM), most hits filed as inhibitors | Lassa virus pseudotype entry inhibition, cell reporter | AID 540256, 2011 | hit rate 1.2% among 300,000; calls by dose curve; tested in HEK293 cells; further: nearly all actives have a fitted effect of over 50% in size
Pf growth 48h: Primary qHTS for delayed death inhibitors of the malarial parasite plastid, 48 hour incubation | Potency, µM (titrated, usually from 28.7 µM), usual class: inhibitors | hit rate 5.9% among 310,000 | AID 504832, 2011 | P. falciparum luciferase growth in erythrocytes, 48 h
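Firefly luciferase activity from engineered P. falciparum reports growth; inhibitors lower the luminescent signal. Cultures contained 2% hematocrit erythrocytes at 0.1% final parasitemia.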
MARV entry inh: qHTS for inhibitors of binding or entry into cells for Marburg Virus | hit rate 1.8% among 300,000 | AID 540276, 2011 | Potency, µM (highest dose often 37.8 µM), hits mostly inhibitors | Marburg virus pseudotyped entry inhibition, cell reporter; calls by dose curve; tested in HEK293 cells
Pf growth 96h: Primary qHTS for delayed death inhibitors of the malarial parasite plastid, 96 hour incubation; Potency, µM (top dose mostly 28.7 µM), actives largely listed as inhibitors; hit rate 6.9% among 320,000; P. falciparum luciferase reporter growth, 96 h
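P. falciparum expressing integrated firefly luciferase grown in erythrocytes (2% hematocrit, 0.05% parasitemia final) with compounds for 96 hours at 37 C, 5% CO2. Growth inhibition read as loss of luminescence after adding luciferase detection reagent.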
Each line names hits and unclear results; the compound was inactive in the other large screens; ! = not active in a repeat. Hits are enriched below; roughly 14% of the tested compounds scored in any of these assays. Unless noted, the call rests on the fitted dose curve; in most records, active means well fitted inhibition curve with a large enough effect; inconclusive means small, poorly fitted or top-dose-only effect, or another doubt; inactive means no such curve, though single readings can be large or run the other way.

CC(C)NC(=O)CCCN1C(=O)c2ccccc2Sc2ncccc21	Pf growth 96h 0.26µM (no result: LASV entry inh, MARV entry inh)
CCOc1ccc(N2C(=O)c3cccnc3C2Nc2ccc(C)cc2)cc1 (stereo not drawn)	Pf growth 48h 9.3µM, Pf growth 96h 1.7µM
COc1nc(OC)nc(Oc2ccc(Cl)cc2[N+](=O)[O-])n1	HCV inh inconclusive
CCCN1C(=O)C2(c3ccccc31)c1c(oc3ccccc3c1=O)C(=O)N2CCO (stereo not drawn)	none (no result: HCV inh, Pf growth 48h, Pf growth 96h)
COc1ccccc1S(=O)(=O)c1ccccc1[N+](=O)[O-]	none
CCCCOc1ccc(Br)cc1CSC(=N)N	HCV inh 2µM, HCMV antiviral -98.4, LASV entry inh inconclusive, Pf growth 48h 4.65µM, MARV entry inh inconclusive, Pf growth 96h inconclusive
COc1ccc(-c2nc3c4ccccc4ccn3c2Cc2ccsc2)cc1OC	none (no result: HCV inh, LASV entry inh, Pf growth 48h, MARV entry inh, Pf growth 96h)
COc1ccccc1N(C)S(=O)(=O)c1ccc(C(=O)NCc2ccc3c(c2)OCO3)cc1	HCV inh inconclusive, HCMV antiviral inconclusive, Pf growth 48h 9.3µM, MARV entry inh inconclusive, Pf growth 96h inconclusive
CCOc1ccc(NC(=O)c2cnn(-c3ccc(C)c(Cl)c3)c2C2CCNCC2)cc1	none (no result: HCV inh, Pf growth 48h, MARV entry inh, Pf growth 96h)
CCCN1CCN(C(=O)c2cc(COc3ccc4ncccc4c3)on2)CC1	HCV inh 10µM, HCMV antiviral -67.8 (no result: LASV entry inh, MARV entry inh)
O=C(c1cc2ccccc2oc1=O)N(Cc1ccccc1)C1CCS(=O)(=O)C1 (stereo not drawn)	MARV entry inh inconclusive
c1cnc2ccc(C(c3nnnn3C3CCCC3)N3CCN(c4nc5ccccc5s4)CC3)cc2c1 (stereo not drawn)	HCV inh inconclusive, Pf growth 48h 5.22µM, MARV entry inh inconclusive
Cc1nn(C(C)(C)C)c(OC(=O)C2CCCC2)c1S(=O)(=O)c1ccccc1	LASV entry inh inconclusive, Pf growth 96h 10µM
O=C(COCc1cc(-c2ccc(F)cc2)on1)Nc1cc(F)ccc1F	LASV entry inh inconclusive (no result: HCV inh, Pf growth 48h, MARV entry inh, Pf growth 96h)
COc1cccc(N2CC(NC(=O)Cc3cccs3)CC2=O)c1 (stereo not drawn)	none (no result: HCV inh, Pf growth 48h, MARV entry inh, Pf growth 96h)
CN(c1ccccc1)S(=O)(=O)c1ccc(C(=O)NCc2ccccc2CN2CCCC2)cc1	HCV inh 10µM, HCMV antiviral inconclusive, Pf growth 48h inconclusive, MARV entry inh inconclusive, Pf growth 96h inconclusive
O=C(CCCOc1ccccc1)Nc1ccc(S(=O)(=O)N2CCOCC2)cc1	Pf growth 48h 12µM, Pf growth 96h inconclusive
CC(C)OCCCN(C)C1CCN(S(=O)(=O)c2csc(C(N)=O)c2)CC1	Pf growth 96h inconclusive (no result: MARV entry inh)
COc1ccccc1NC(=O)c1cc2c(=O)n(Cc3cccs3)ccc2nc1C	none (no result: HCV inh, Pf growth 48h, MARV entry inh, Pf growth 96h)
COc1ccccc1CNC(=S)NC1CCCCC1	HCMV antiviral -73.7, LASV entry inh 8.91µM, MARV entry inh inconclusive, Pf growth 96h inconclusive
Cc1ccc(O)c(C(=O)c2cnc3c(c2)COc2ccc(C)cc2-3)c1	HCV inh inconclusive, Pf growth 48h 13µM, MARV entry inh inconclusive, Pf growth 96h inconclusive
CCOC(=O)c1ccccc1NC(=O)CSc1nnc(COc2ccccc2C)n1C	HCV inh inconclusive, Pf growth 48h 13µM, MARV entry inh inconclusive, Pf growth 96h inconclusive
COCCCNC(NC(=O)c1ccc(Br)cc1)C(Cl)(Cl)Cl (stereo not drawn)	HCMV antiviral -66
Cc1ccc(NC(=O)Cn2c(=O)oc3cc(S(=O)(=O)N4CCC(C)CC4)ccc32)cc1C	HCV inh inconclusive, HCMV antiviral -69 (no result: LASV entry inh, Pf growth 48h)
CC(=O)OC1(c2ccccc2)CCN(C)C2CCCCC21 (stereo not drawn)	HCV inh inconclusive
CCOc1ccc(N2C(=O)c3cccnc3C2Nc2ccc(OC)cc2)cc1 (stereo not drawn)	Pf growth 48h inconclusive
COc1cccc(C2c3[nH]c4ccccc4c3CCN2Cc2cnc(C)s2)c1OC (stereo not drawn)	LASV entry inh inconclusive, Pf growth 48h 2.33µM, Pf growth 96h inconclusive
COc1cc(C2Nc3cccc4cccc(c34)N2)ccc1OC(C)=O	HCV inh inconclusive (no result: HCMV antiviral, Pf growth 96h)
COc1cc(C2CC(=O)Nc3c2c(C)nn3-c2nncc(-c3ccccc3)n2)cc(OC)c1OC (stereo not drawn)	LASV entry inh inconclusive (no result: HCV inh, Pf growth 48h, Pf growth 96h)
CCCCC(=O)Nc1cc(C)c(O)c(-c2nc3ncccc3o2)c1	none (no result: HCV inh, Pf growth 48h, Pf growth 96h)
CC1CCCN(C(=O)c2nn(C)c3c2CSc2ccccc2-3)C1 (stereo not drawn)	none (no result: LASV entry inh, MARV entry inh)
Cc1cc(C)cc(NC(=O)Cn2c(=O)oc3cc(S(=O)(=O)N4CCCC4)ccc32)c1	none (no result: HCV inh, Pf growth 48h, Pf growth 96h)
Cc1nn(S(=O)(=O)c2cccs2)c(C)c1Sc1ccccc1	Pf growth 96h inconclusive (no result: HCV inh, HCMV antiviral, LASV entry inh)
CCN(C(=O)COC(=O)c1cc2c(s1)CCC(C)C2)c1c(N)n(Cc2ccccc2)c(=O)[nH]c1=O (stereo not drawn)	HCV inh inconclusive (no result: LASV entry inh, Pf growth 48h, MARV entry inh, Pf growth 96h)
Cc1cc2cc(C(c3nnnn3Cc3ccco3)N3CCCCC3)c(=O)[nH]c2cc1C (stereo not drawn)	HCV inh inconclusive (no result: Pf growth 96h)
CCOc1cccc(/C=N/NS(=O)(=O)c2ccc(C)c([N+](=O)[O-])c2)c1O	none
CC/C(=N\N1CCCCCC1)c1c(O)n(-c2ccccc2C)c(=O)[nH]c1=O	HCV inh inconclusive, HCMV antiviral inconclusive, LASV entry inh 10µM, Pf growth 48h inconclusive, Pf growth 96h 4.65µM
CCOC(=O)c1ccccc1NC(=O)CSc1nc(N)cc(N)n1	Pf growth 96h 12µM
CCCC(=O)N1CCN(c2ccc(NC(=O)c3cc4ccccc4o3)cc2Cl)CC1	HCV inh 2.2µM, HCMV antiviral -103, LASV entry inh 16µM, Pf growth 48h 1.5µM, MARV entry inh inconclusive
O=C(COC(=O)C1(c2ccccc2F)CCCC1)NCc1cccs1	HCMV antiviral -69, LASV entry inh inconclusive, Pf growth 48h inconclusive, MARV entry inh inconclusive
CCCn1c(=S)[nH]c2cc(OC)c(OC)cc2c1=O	MARV entry inh inconclusive
Oc1ccccc1NCC(O)Cn1ccc2ccccc21 (stereo not drawn)	HCV inh inconclusive, Pf growth 48h inconclusive, MARV entry inh inconclusive
COCOCCn1cc(CN2CCS(=O)(=O)N(Cc3ccc(-c4ccc(Cl)cc4)cc3)C(CC(C)C)C2=O)nn1 (stereo not drawn)	LASV entry inh inconclusive (no result: HCV inh, Pf growth 48h, MARV entry inh, Pf growth 96h)
O=C(Cn1cnc(S(=O)(=O)N2CCCC2)c1)Nc1cccc(Br)c1	HCMV antiviral inconclusive, Pf growth 96h 11.7µM (no result: MARV entry inh)
CCN1CCN(C(=O)c2cc(COc3ccc4ncccc4c3)on2)CC1	HCV inh 11.2µM, HCMV antiviral -82.2 (no result: LASV entry inh)
CCN(CC)c1ccc(NC(=O)CCS(=O)(=O)c2cc3c(cc2Cl)NC(=O)CO3)c(C)c1	none (no result: HCV inh, Pf growth 48h, MARV entry inh, Pf growth 96h)

Bioassay records (PubChem)
